The source of these data is the supplement of paper PMC9948646.

Unmarked numbers belong to inactive results.

The assay has as its system gramicidin D channels in DC22:1PC lipid vesicles (bilayer-modifying potency). The assay can be described thus: initial Tl+ fluorescence quench rate relative to no-drug control (NormRate, gramicidin monomer-dimer shift) (ratio (fold of control)); higher = stronger bilayer-modifying effect (equilibrium shifted toward conducting dimers), active = 1.5 or more. The note with it: 10 µM; lipid concentration 50 µM; temperature: 25 °C. The method, then:
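Stopped-flow fluorescence quench assay: ANTS-loaded DC22:1PC large unilamellar vesicles doped with gramicidin D (1:2000), 50 µM lipid, equilibrated 10 min with 10 µM drug (0.1% DMSO), mixed with Tl+ quench buffer at 25°C. Initial quench rate (Tl+ influx) was fitted with a modified stretched exponential and normalised to the no-drug control rate (NormRate); duplicates from two independent LUV preparations (triplicates for 7 drugs).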
As for `Cc1cc(NC(=O)c2ccc(S(=O)(=O)N(Cc3ccccc3)C(C)C)cc2)no1`, the “initial Tl+ fluorescence quench rate” value is 1.14.
For the molecule `Nc1nc2ccc(-c3cncc(Oc4ccc(F)cc4)c3)cc2[nH]1`, the “initial Tl+ fluorescence quench rate” value is 1.85 (active).
On to `C[C@@H](C(=O)N1CCCC1)N1CCN(S(=O)(=O)c2ccc(C(C)(C)C)cc2)CC1`, for which the “initial Tl+ fluorescence quench rate” value was 1.15.
Take `c1ccc(Oc2ccc(-c3cc(C4CCOCC4)[nH]n3)cc2)cc1`: the “initial Tl+ fluorescence quench rate” value is 3.48 (active).
In the case of `COc1ccc(-c2cnc3cnc(-c4cccc(OC(C)C)c4)cn23)cc1`, the “initial Tl+ fluorescence quench rate” value is 2.01 (active).
For the molecule `O=C(NCCc1c[nH]c2ccccc12)c1cc2ccccc2oc1=O`, the “initial Tl+ fluorescence quench rate” value is 1.95 (active).
`O=C(c1cc2ccccc2o1)N1CCN(Cc2ccc3c(c2)OCO3)CC1`: the “initial Tl+ fluorescence quench rate” value is 1.08.
For `CCOc1ccc2cc(-c3nn(C(C)(C)C)c(N)c3C(N)=O)cnc2c1`, the “initial Tl+ fluorescence quench rate” value is 1.21.
With `COc1cncc(-c2cncc(N3CCN(c4ccncc4)CC3)n2)c1`, the “initial Tl+ fluorescence quench rate” value was 1.11.
Turning to `O=C(c1ccc(F)cc1)N(CCNc1ccccc1)c1ccccc1`, the “initial Tl+ fluorescence quench rate” value is 1.36.
With `CCCCN(CCCC)c1c(C#N)cc(S(=O)(=O)Nc2ccccc2)cc1C#N` the figure was 1.1.
Consider `Nc1nccc2ccc(Oc3ccncc3)cc12`, for which the “initial Tl+ fluorescence quench rate” value is 1.1.
Turning to `CC1=Nc2ccc(Cl)cc2[C@H](c2ccccc2)N1CCNC(=O)CN(C)C`, the “initial Tl+ fluorescence quench rate” value is 1.07.
Turning to `CCNC(=O)[C@H](C)Nc1nc(-c2cccnc2)nc2sc(C)c(C)c12`, the “initial Tl+ fluorescence quench rate” value was 1.08.
Then `Nc1cccnc1Nc1ccc(Cl)cc1`, with 1.05.
`Cc1[nH]c2ccccc2c1[C@@H](c1cccs1)N1CCN(C)CC1`: the “initial Tl+ fluorescence quench rate” value was 1.44.
As for `COc1ccc(S(=O)(=O)Nc2ccc(CN3CCN(C(=O)c4cccc(C#N)c4)CC3)cc2)cc1`, the “initial Tl+ fluorescence quench rate” value is 1.41.
Consider `CCN(CC)S(=O)(=O)c1ccc(Cl)c(C(=O)Nc2ccc3nc(C)sc3c2)c1`, for which the “initial Tl+ fluorescence quench rate” value is 2.06 (active).
With `COc1ccc(Cn2cnc3c(-c4ccco4)nc(Cl)nc32)cc1` the figure was 1.59 (active); with `O=C(Nc1ccc(C(F)(F)F)c(C(F)(F)F)c1)c1cc(Cl)ccc1O`, 2.9 (active); with `C[C@H]1COc2c(N3CCN(C)CC3)c(F)cc3c(=O)c(C(=O)O)cn1c23`, 1.04.
Take `Cn1ccnc1CNCCS(=O)(=O)c1cccc(Nc2ccc(-c3cccc(F)c3)cn2)c1`: the “initial Tl+ fluorescence quench rate” value is 2.38 (active).
`O=C(N[C@H]1CCN(c2ccnc3ccccc23)C1)c1cccc(C(F)(F)F)c1`: the “initial Tl+ fluorescence quench rate” value was 1.27.
For the molecule `C[C@H]1COC2(CCN(c3nc(=O)c4cc(C(F)(F)F)cc([N+](=O)[O-])c4s3)CC2)O1`, the “initial Tl+ fluorescence quench rate” value is 1.08.
`Cc1ccc(NC(=O)c2cc(S(=O)(=O)NC(C)(C)C)ccc2C)nc1`: the “initial Tl+ fluorescence quench rate” value was 1.21.
Take `COc1ccc(CCN2CCC(NCc3cccc(N(C)C)c3)CC2)cc1`: the “initial Tl+ fluorescence quench rate” value is 1.07.
In the case of `COC(=O)c1cccc2oc(-c3cccc(OC)c3NC(=O)c3cc(-c4ccccc4)on3)nc12`, the “initial Tl+ fluorescence quench rate” value is 1.76 (active).
Consider `Nc1ncnc2c1ncn2C[C@@H](O)[C@@H](O)C(=O)O`, for which the “initial Tl+ fluorescence quench rate” value was 1.05.
In the case of `Cc1cccc(-c2nc(Nc3ccncn3)c3sccc3n2)n1`, the “initial Tl+ fluorescence quench rate” value was 1.81 (active).
With `COc1cc2ncnc(NC3CCN(Cc4ccccc4)CC3)c2cc1OC` the figure was 1.04; with `CCOc1ccccc1N[C@H](C)C(=O)Nc1cc(C(F)(F)F)ccc1N1CCOCC1`, 1.72 (active); with `COc1ccccc1OCCCCn1c(C2CC2)nc2ccccc21`, 1.18.
As to `CC(C)c1ncc(-c2ccncc2)c([C@H]2CC[C@H](CNC(=O)c3cccnc3)CC2)n1`, the “initial Tl+ fluorescence quench rate” value was 1.02.
Take `Cc1nc(-c2cccc(NCc3ccccc3)c2)[nH]c1C`: the “initial Tl+ fluorescence quench rate” value was 1.24.
As to `CC(=O)Nc1ccc(NC(=O)c2cc(-c3cc(Cl)ccc3O)[nH]n2)cc1`, the “initial Tl+ fluorescence quench rate” value was 1.06.
Consider `[H]/N=C(\N)c1ccc(-n2cc(-c3cc(/C(N)=N/[H])ccc3OC)nn2)cc1`, for which the “initial Tl+ fluorescence quench rate” value was 1.05.
Then `CCOC(=O)NC(=O)c1ccsc1NC(=O)c1nc2ccccc2s1`, with 3.21 (active); and `CCOC(=O)c1c(NC(=O)c2c(F)c(F)c(F)c(F)c2F)sc(C(N)=O)c1C`, with 1.41.
